Data: PubChem BioAssay (NCI)
About 83,000 compounds went through this panel and 20% of them were active in at least one assay; those are over-represented in the sample as a whole.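 Treatment: one concentration, 48 hours, 96-well format. Scoring: percent growth, with anything below 10 considered active.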 Activity calls are given as the source filed them.

Legend:
Assay in all cases: NCI-60 one-dose screen, 48 h (100 = growth as untreated, 0 = no growth, -100 = all killed)
Conditions in all cases: 10 µM unless noted
NCI-H23 lung = tested on: NCI-H23 lung
NCI-H226 lung = tested on: NCI-H226 lung
NCI-H322M lung = tested on: NCI-H322M lung
HOP-62 NSCLC = tested on: HOP-62 NSCLC
NCI-H460 lung = tested on: NCI-H460 lung
HOP-92 NSCLC = tested on: HOP-92 NSCLC
NCI-H522 lung = tested on: NCI-H522 lung
A549/ATCC NSCLC = tested on: A549/ATCC NSCLC
786-0 renal = tested on: 786-0 renal
COLO 205 colon = tested on: COLO 205 colon

Measured: growth

COc1ccc2cc(-c3nc(C)c(C(C)=O)c(-c4ccc(C)cc4)n3)ccc2c1
inactive: NCI-H23 lung 89.2% | NCI-H226 lung 80.1% | NCI-H322M lung 87.5% | HOP-62 NSCLC 105% | NCI-H460 lung 92.6% | HOP-92 NSCLC 86.2% | NCI-H522 lung 81.3% | A549/ATCC NSCLC 92.4% | 786-0 renal 87.9% | COLO 205 colon 102%

COc1ccccc1NC(=O)OCC12COCN1COC2
inactive: NCI-H23 lung 100% | NCI-H226 lung 99% | NCI-H322M lung 107% | HOP-62 NSCLC 104% | NCI-H460 lung 104% | HOP-92 NSCLC 105% | NCI-H522 lung 100% | A549/ATCC NSCLC 92.9% | 786-0 renal 103% | COLO 205 colon 108%

COc1ccc(/C=c2\c(=O)n(-c3ccccc3)c3nn4c(=O)c(=O)[nH]nc4n23)cc1
inactive: NCI-H23 lung 99.9% | NCI-H226 lung 92.8% | NCI-H322M lung 113% | HOP-62 NSCLC 102% | NCI-H460 lung 106% | HOP-92 NSCLC 100% | NCI-H522 lung 100% | A549/ATCC NSCLC 110% | 786-0 renal 108% | COLO 205 colon 119%

Fc1ccc2nc(-c3ccc(-c4noc(-c5ccc(Cl)cc5)n4)cc3)[nH]c2c1
inactive: NCI-H23 lung 104% | NCI-H226 lung 97.1% | NCI-H322M lung 107% | HOP-62 NSCLC 103% | NCI-H460 lung 103% | HOP-92 NSCLC 105% | NCI-H522 lung 87.1% | A549/ATCC NSCLC 100% | 786-0 renal 86.5% | COLO 205 colon 116%

FC(F)(F)C1=NNC(c2ccc3ccccc3c2)=NN1
inactive: NCI-H23 lung 94.2% | NCI-H226 lung 87.4% | NCI-H322M lung 103% | HOP-62 NSCLC 106% | NCI-H460 lung 101% | HOP-92 NSCLC 95.6% | NCI-H522 lung 97.2% | A549/ATCC NSCLC 102% | 786-0 renal 107% | COLO 205 colon 105%

Nc1ccc(N(O)/C=C2\C=CC=CC2=O)cc1N
inactive: NCI-H23 lung 82.7% | NCI-H226 lung 103% | NCI-H322M lung 110% | HOP-62 NSCLC 95.7% | NCI-H460 lung 119% | HOP-92 NSCLC 91.3% | NCI-H522 lung 72.7% | A549/ATCC NSCLC 94.4% | 786-0 renal 92.3% | COLO 205 colon 114%

CNC(=O)c1cc(Oc2ccc(NC(=O)c3[nH]c(SC)nc3-c3ccc(F)cc3)cc2)ccn1
inactive: NCI-H23 lung 75.4% | NCI-H226 lung 81.7% | NCI-H322M lung 85.4% | HOP-62 NSCLC 95% | NCI-H460 lung 72.6% | HOP-92 NSCLC 70.6% | NCI-H522 lung 68% | A549/ATCC NSCLC 72.2% | 786-0 renal 78.1%
active: COLO 205 colon 7.33%

O=C(CCc1nc2sc3c(c2c(=O)[nH]1)CCC3)NCc1cn(-c2ccccc2)nc1-c1ccccc1
active: NCI-H460 lung 1.28%
inactive: NCI-H23 lung 66.2% | NCI-H226 lung 92.2% | NCI-H322M lung 92.8% | HOP-62 NSCLC 80.8% | HOP-92 NSCLC 95.9% | NCI-H522 lung 78.9% | A549/ATCC NSCLC 16.5% | 786-0 renal 98.4% | COLO 205 colon 75.7%

CC(=O)c1c(C)nc(-c2cc(C)cc(Cl)c2)nc1-c1cccc(Oc2ccccc2)c1
inactive: NCI-H23 lung 86% | NCI-H226 lung 84% | NCI-H322M lung 91% | HOP-62 NSCLC 76.2% | NCI-H460 lung 36.1% | HOP-92 NSCLC 38% | NCI-H522 lung 59% | A549/ATCC NSCLC 69.1% | 786-0 renal 70.3% | COLO 205 colon 70.2%

CC(=O)c1cc(C(=O)c2ccc3c(c2)Sc2ccccc2N3)c2c(C)cccn12
inactive: NCI-H23 lung 27% | NCI-H226 lung 47.8% | NCI-H322M lung 37.4% | HOP-62 NSCLC 19.1% | HOP-92 NSCLC 94% | NCI-H522 lung 12.5% | A549/ATCC NSCLC 19.5%
active: NCI-H460 lung 6.41% | 786-0 renal 4.46% | COLO 205 colon -43.7%

COc1ccc(/C(=C\c2cc(OC)c(OC)c(OC)c2)C(=O)N2CCCNCC2)cc1
inactive: NCI-H23 lung 104% | NCI-H226 lung 100% | NCI-H322M lung 103% | HOP-62 NSCLC 106% | NCI-H460 lung 110% | HOP-92 NSCLC 102% | NCI-H522 lung 100% | A549/ATCC NSCLC 105% | 786-0 renal 111% | COLO 205 colon 110%

CCN(CC)Cc1cc(Nc2ccnc3cc(Cl)ccc23)cc(-c2ccc(Cl)cc2)c1O
active: NCI-H322M lung 5.72% | HOP-62 NSCLC -46.1% | NCI-H460 lung 3.23% | HOP-92 NSCLC -8.91%
inactive: NCI-H23 lung 24% | NCI-H226 lung 17.6% | NCI-H522 lung 35.3% | A549/ATCC NSCLC 20.7% | 786-0 renal 55% | COLO 205 colon 55.8%

O=C1CC2(O)CSc3nc(=O)cc(n32)N1 (stereo not given)
inactive: NCI-H23 lung 107% | NCI-H226 lung 98.6% | NCI-H322M lung 93.2% | HOP-62 NSCLC 112% | NCI-H460 lung 104% | HOP-92 NSCLC 105% | NCI-H522 lung 102% | A549/ATCC NSCLC 96.5% | 786-0 renal 99.6% | COLO 205 colon 103%

CN1CCN(c2ccc(N3Cc4ccccc4OC4=C3C(=O)c3c(O)ccc(O)c3C4=O)cn2)CC1
active: NCI-H23 lung -23.2% | NCI-H322M lung 4.57% | HOP-62 NSCLC 1.99% | NCI-H460 lung -22.4% | HOP-92 NSCLC -58.7% | NCI-H522 lung -53.3% | A549/ATCC NSCLC -4.29% | 786-0 renal -77.4% | COLO 205 colon -77.1%
inactive: NCI-H226 lung 35.2%

CC(=O)[C@@]1(O)[C@H](C)C[C@H]2[C@@H]3C=C(C)C4=Cc5c(cnn5-c5ccccc5)C[C@]4(C)[C@H]3[C@@H](O)C[C@@]21C
active: NCI-H460 lung -20.5% | NCI-H522 lung -2.67% | 786-0 renal -9.28% | COLO 205 colon -23.8%
inactive: NCI-H23 lung 32.4% | NCI-H226 lung 63.3% | NCI-H322M lung 75.9% | HOP-62 NSCLC 34.8% | HOP-92 NSCLC 13.2% | A549/ATCC NSCLC 14.5%

COc1cc(C)cc2oc3oc(=O)c(-c4csc(-c5cc6ccccc6oc5=O)n4)cc3c(=O)c12
inactive: NCI-H23 lung 101% | NCI-H226 lung 102% | NCI-H322M lung 105% | HOP-62 NSCLC 103% | NCI-H460 lung 106% | HOP-92 NSCLC 105% | NCI-H522 lung 103% | A549/ATCC NSCLC 114% | 786-0 renal 106% | COLO 205 colon 119%

CCCCCNCCCCCNc1cc(OC)cc2cccnc12
inactive: NCI-H23 lung 90.7% | NCI-H226 lung 94% | NCI-H322M lung 89.4% | HOP-62 NSCLC 79.1% | NCI-H460 lung 95.9% | NCI-H522 lung 89.6% | A549/ATCC NSCLC 96.1% | 786-0 renal 83.1% | COLO 205 colon 63.6%
active: HOP-92 NSCLC 9.38%

CN1CCN(Cc2ccc(NC(=O)c3cnc(F)c(C#Cc4cnc(N)c5ncccc45)c3)cc2C(F)(F)F)CC1
inactive: NCI-H23 lung 28.3% | NCI-H322M lung 33.7% | HOP-62 NSCLC 16.6% | NCI-H460 lung 13.1% | NCI-H522 lung 30% | A549/ATCC NSCLC 23.3% | 786-0 renal 29.5%
active: NCI-H226 lung -14.2% | HOP-92 NSCLC -8.06% | COLO 205 colon -7.96%

CC1C2CCC(C2)C1COCCOCCO (stereo not given)
inactive: NCI-H23 lung 107% | NCI-H226 lung 104% | NCI-H322M lung 109% | HOP-62 NSCLC 108% | NCI-H460 lung 112% | HOP-92 NSCLC 105% | NCI-H522 lung 96% | A549/ATCC NSCLC 92% | 786-0 renal 104% | COLO 205 colon 121%

O=[N+]([O-])c1cc(F)c2cccnc2c1O
inactive: NCI-H23 lung 87.8% | NCI-H226 lung 102% | NCI-H322M lung 100% | HOP-62 NSCLC 97.1% | NCI-H460 lung 92.1% | HOP-92 NSCLC 104% | NCI-H522 lung 60.8% | A549/ATCC NSCLC 105% | 786-0 renal 102% | COLO 205 colon 104%

COc1ccc(/C=C/C(=O)c2ccc(NC(=O)CSc3nnc(-c4ccc(Cl)cc4)n3-c3ccccc3)cc2)cc1
inactive: NCI-H23 lung 92.4% | NCI-H226 lung 104% | NCI-H322M lung 106% | HOP-62 NSCLC 103% | NCI-H460 lung 104% | HOP-92 NSCLC 107% | NCI-H522 lung 84.6% | A549/ATCC NSCLC 74% | 786-0 renal 98% | COLO 205 colon 106%

Cn1nc(C(F)(F)F)cc1-c1cc(Cl)c(OCc2ccc(Cl)cc2)c(-c2ccc(Cl)c(C(F)(F)F)c2)c1O
active: NCI-H23 lung 4.69% | NCI-H226 lung -13.3% | NCI-H322M lung 9.05% | HOP-62 NSCLC -28.6% | NCI-H460 lung 0.354% | HOP-92 NSCLC -25.8% | NCI-H522 lung 1.3% | 786-0 renal -4.08% | COLO 205 colon -78.6%
inactive: A549/ATCC NSCLC 13.2%

COc1ccc(-c2nsc3c2NC(=O)CC3c2cccc(F)c2)cc1 (stereo not given)
active: NCI-H522 lung 4.49%
inactive: NCI-H23 lung 59% | NCI-H226 lung 76.5% | NCI-H322M lung 53.6% | HOP-62 NSCLC 60.2% | NCI-H460 lung 10.4% | HOP-92 NSCLC 52.7% | A549/ATCC NSCLC 34.3% | 786-0 renal 80% | COLO 205 colon 25.8%

NS(=O)(=O)c1ccc(N2N=C(c3cccs3)CC2c2ccccc2O)cc1 (stereo not given)
active: NCI-H460 lung -0.156% | HOP-92 NSCLC -8.37% | NCI-H522 lung -23.9% | A549/ATCC NSCLC 7.33% | COLO 205 colon -73.7%
inactive: NCI-H23 lung 28.1% | NCI-H226 lung 19.2% | NCI-H322M lung 25.4% | HOP-62 NSCLC 24.4% | 786-0 renal 10.8%

COc1ccc2c(c1)CCCC21C(=O)Nc2ccccc21 (stereo not given)
inactive: NCI-H23 lung 101% | NCI-H226 lung 102% | NCI-H322M lung 91.6% | HOP-62 NSCLC 96.5% | NCI-H460 lung 115% | HOP-92 NSCLC 99.3% | NCI-H522 lung 83.2% | A549/ATCC NSCLC 95.2% | 786-0 renal 99.3% | COLO 205 colon 108%

COc1cc(C2CC(c3ccc(Nc4ccnc5cc(Cl)ccc45)cc3)=NN2c2ccccc2)cc(OC)c1OC (stereo not given)
inactive: NCI-H23 lung 84.4% | NCI-H226 lung 83.6% | NCI-H322M lung 91.2% | HOP-62 NSCLC 72.8% | NCI-H460 lung 68.9% | HOP-92 NSCLC 52.5% | NCI-H522 lung 53% | A549/ATCC NSCLC 64.6% | 786-0 renal 76.1% | COLO 205 colon 74.1%

COc1cc(/C=C2\C(=O)Nc3ccc(N(C)C)cc32)cc(OC)c1OC
active: NCI-H460 lung 6.86% | A549/ATCC NSCLC -3.78%
inactive: NCI-H23 lung 26.8% | NCI-H226 lung 25.8% | NCI-H322M lung 37.6% | HOP-62 NSCLC 45.5% | HOP-92 NSCLC 33.2% | NCI-H522 lung 23.8% | 786-0 renal 28.4% | COLO 205 colon 28%
